Results from the supplement of paper PMC10849652.
Of roughly 8,800 targets only a part is listed; those with a hit were picked by preference. About 0.5% of all pairs of compound and target were hits. Unmarked numbers belong to inactive results.

Columns and labels:
Assay in all cases: log2 fold change, soluble protein after heating vs DMSO (PISA); higher = thermal stabilisation; K562 lysate, 10 uM; active = over 0.2 and 3.5 SD of the protein, either way, in both replicates (recomputed)
erlotinib = compound: C#Cc1cccc(Nc2ncnc3cc(OCCOC)c(OCCOC)cc23)c1 [erlotinib]
How it was run: (§1)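 A 30 min treatment with 10 μM compound was applied to crude K562 extract at 1 mg/mL protein in PBS pH 7.4 with 1 mM MgCl2. Heating for 3 min spanned 48°C-58°C, after which aliquots were pooled, adjusted to 0.5% NP-40 at 4°C and spun at 21,000xg for 90 min. TMTpro 16plex LC-MS/MS of the supernatant, with channel sums equalised, gave values recorded as log-two fold change in thermal stability against solvent controls, from duplicates.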

[1] = compound: C/C(=N\NC(=O)C1=CC(=CC=C1)S(=O)(=O)N2CCOCC2)/C3=C(C=CC(=C3)Cl)O
How it was run: as §1

[2] = compound: C1=CC(=CC=C1C2=NC3=C(N2)C=C(C=C3)C(=O)N)OC4=CC=C(C=C4)Cl
How it was run: as §1

[3] = compound: C1=CC2=C(C=CC(=C2)/C=C\3/C(=O)NC(=NCC4=CC=CS4)S3)N=C1
How it was run: as §1

[4] = compound: C1=CC2=NC=CN=C2C=C1/C=C/3\C(=O)NC(=O)S3
How it was run: as §1

[5] = compound: C1=CC=C(C=C1)C2=NC(=C(N2)C3=CC=NC=C3)C4=CC(=C(C=C4)Cl)O
How it was run: as §1

[6] = compound: C1=CC=C2C(=C1)C3=NNC4=CC=CC(=C43)C2=O
How it was run: as §1

[7] = compound: C1CCN(C1)C(=O)NC2=CC=CC(=C2)NC3=NC=C(C(=N3)NCCC4=CN=CN4)Br
How it was run: as §1

[8] = compound: C1CN(CCC1(CC2=CC=C(C=C2)Cl)N)C3=NC=NC4=C3C=CN4
How it was run: as §1

IRAK-1-4 Inhibitor I = compound: C1COCCN1CCN2C3=CC=CC=C3N=C2NC(=O)C4=CC(=CC=C4)[N+](=O)[O-] [IRAK-1-4 Inhibitor I]
How it was run: as §1

ibrutinib = compound: C=CC(=O)N1CCC[C@@H](n2nc(-c3ccc(Oc4ccccc4)cc3)c3c(N)ncnc32)C1 [ibrutinib]
How it was run: as §1

ralimetinib = compound: CC(C)(C)Cn1c(N)nc2ccc(-c3[nH]c(C(C)(C)C)nc3-c3ccc(F)cc3)nc21 [ralimetinib]
How it was run: as §1

[9] = compound: CC(C)(O)CC(=O)NCCn1ccc2ncnc(Nc3ccc(Oc4cccc(C(F)(F)F)c4)c(Cl)c3)c21
How it was run: as §1

[10] = compound: CC(C)C1=C2N=C(C=C(N2N=C1)NCC3=CC=CC=C3)NCCCCCCN
How it was run: as §1

[11] = compound: CC1=C(C(CC(=O)N1)C2=CC=C(C=C2)C(F)(F)F)C(=O)NC3=C(C=C4C(=C3)C=NN4)F
How it was run: as §1

[12] = compound: CC1=C(C2=C(C=C1)C(=O)C3=CC=CC=C3N2CCCN)C
How it was run: as §1

[13] = compound: CC1=C(C=C(C=C1)NC(=O)C2=CC(=CC=C2)C(C)(C)C#N)NC3=CC4=C(C=C3)N=CN(C4=O)C
How it was run: as §1

[14] = compound: CC1=C(C=C(C=C1)NC(=O)C2=CC(=CC=C2)N(C)C)NC(=O)C3=CC=C(C=C3)O
How it was run: as §1

[15] = compound: CC(=O)c1cnc2ccc(-c3cc(Cl)c(O)c(Cl)c3)nc2c1N[C@H]1CC[C@H](CN(C)C)CC1
How it was run: as §1

[16] = compound: CC1=CC=C(C=C1)SC2=C3C=C(SC3=CN=C2)C(=O)N
How it was run: as §1

Sequence of UniProt Q6N022 (Q6N022 whole entry, looked up): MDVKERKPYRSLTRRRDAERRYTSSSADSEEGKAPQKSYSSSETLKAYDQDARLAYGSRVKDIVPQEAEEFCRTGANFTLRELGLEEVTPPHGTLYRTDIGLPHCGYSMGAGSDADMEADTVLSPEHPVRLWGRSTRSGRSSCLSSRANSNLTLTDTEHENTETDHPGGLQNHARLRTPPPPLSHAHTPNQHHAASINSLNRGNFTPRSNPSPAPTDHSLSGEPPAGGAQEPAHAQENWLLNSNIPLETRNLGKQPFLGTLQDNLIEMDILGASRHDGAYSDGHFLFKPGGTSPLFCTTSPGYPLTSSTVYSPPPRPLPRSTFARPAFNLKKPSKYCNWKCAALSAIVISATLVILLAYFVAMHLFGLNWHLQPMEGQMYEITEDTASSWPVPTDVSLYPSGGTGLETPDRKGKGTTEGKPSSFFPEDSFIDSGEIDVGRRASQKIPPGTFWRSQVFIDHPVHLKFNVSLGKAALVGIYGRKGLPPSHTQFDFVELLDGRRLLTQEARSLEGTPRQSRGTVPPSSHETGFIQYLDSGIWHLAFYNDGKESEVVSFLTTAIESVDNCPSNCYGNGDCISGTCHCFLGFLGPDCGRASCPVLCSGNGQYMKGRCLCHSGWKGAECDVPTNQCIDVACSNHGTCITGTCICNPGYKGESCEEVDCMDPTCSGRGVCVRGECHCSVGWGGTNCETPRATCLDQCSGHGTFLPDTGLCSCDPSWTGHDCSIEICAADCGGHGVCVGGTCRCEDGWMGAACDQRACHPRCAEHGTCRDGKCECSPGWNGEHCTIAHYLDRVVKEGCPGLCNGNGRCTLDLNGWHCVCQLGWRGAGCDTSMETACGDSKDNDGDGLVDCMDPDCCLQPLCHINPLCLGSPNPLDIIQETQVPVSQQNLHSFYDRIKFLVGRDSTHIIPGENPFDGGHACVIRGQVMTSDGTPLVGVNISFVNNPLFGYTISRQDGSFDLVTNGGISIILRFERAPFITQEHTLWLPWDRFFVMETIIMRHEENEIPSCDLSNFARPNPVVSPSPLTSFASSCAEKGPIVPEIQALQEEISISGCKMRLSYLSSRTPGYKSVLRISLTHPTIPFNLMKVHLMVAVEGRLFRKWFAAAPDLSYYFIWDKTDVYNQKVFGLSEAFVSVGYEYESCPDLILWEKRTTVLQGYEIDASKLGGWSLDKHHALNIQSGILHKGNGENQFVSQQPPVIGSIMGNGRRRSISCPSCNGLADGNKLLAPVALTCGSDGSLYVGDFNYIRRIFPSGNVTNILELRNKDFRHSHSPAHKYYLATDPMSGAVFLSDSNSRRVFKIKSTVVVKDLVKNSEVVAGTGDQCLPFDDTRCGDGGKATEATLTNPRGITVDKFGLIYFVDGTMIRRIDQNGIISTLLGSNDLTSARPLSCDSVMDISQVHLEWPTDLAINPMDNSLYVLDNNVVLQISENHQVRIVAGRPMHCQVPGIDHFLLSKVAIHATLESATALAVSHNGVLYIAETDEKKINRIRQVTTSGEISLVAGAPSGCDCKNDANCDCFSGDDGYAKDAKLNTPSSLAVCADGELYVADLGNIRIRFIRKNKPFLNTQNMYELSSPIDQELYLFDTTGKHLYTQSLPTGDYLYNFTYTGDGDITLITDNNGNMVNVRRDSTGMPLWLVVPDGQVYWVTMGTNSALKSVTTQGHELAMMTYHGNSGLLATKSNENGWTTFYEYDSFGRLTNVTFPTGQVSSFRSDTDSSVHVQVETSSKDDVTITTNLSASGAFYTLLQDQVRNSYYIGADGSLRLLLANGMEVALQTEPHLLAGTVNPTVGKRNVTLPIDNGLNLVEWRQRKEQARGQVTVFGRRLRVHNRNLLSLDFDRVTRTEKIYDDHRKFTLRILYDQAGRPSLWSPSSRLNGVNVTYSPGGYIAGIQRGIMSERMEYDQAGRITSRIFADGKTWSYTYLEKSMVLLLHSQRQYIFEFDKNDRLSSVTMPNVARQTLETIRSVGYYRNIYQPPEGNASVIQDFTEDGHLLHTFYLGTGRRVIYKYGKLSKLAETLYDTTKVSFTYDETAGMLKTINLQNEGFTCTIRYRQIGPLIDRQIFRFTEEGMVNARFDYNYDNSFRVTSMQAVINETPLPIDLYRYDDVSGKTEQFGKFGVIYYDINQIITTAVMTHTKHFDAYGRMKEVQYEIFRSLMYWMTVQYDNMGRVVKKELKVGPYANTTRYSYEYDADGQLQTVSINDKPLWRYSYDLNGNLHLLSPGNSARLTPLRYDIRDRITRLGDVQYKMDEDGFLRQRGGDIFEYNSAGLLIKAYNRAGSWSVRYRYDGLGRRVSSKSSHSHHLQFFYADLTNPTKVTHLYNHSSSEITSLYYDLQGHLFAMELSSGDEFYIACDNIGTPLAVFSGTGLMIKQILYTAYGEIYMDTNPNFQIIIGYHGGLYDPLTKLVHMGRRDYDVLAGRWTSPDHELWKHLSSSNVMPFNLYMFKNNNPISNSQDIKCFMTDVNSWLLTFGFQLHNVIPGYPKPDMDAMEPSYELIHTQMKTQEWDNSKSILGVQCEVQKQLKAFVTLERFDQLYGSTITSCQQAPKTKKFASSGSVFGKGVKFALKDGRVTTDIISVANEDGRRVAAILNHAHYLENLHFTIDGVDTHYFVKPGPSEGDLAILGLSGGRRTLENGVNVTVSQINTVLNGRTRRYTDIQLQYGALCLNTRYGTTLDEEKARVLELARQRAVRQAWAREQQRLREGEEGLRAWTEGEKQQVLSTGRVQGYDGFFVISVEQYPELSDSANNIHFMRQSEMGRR
Sequence of UniProt Q9H6P5 (Q9H6P5 whole entry, looked up): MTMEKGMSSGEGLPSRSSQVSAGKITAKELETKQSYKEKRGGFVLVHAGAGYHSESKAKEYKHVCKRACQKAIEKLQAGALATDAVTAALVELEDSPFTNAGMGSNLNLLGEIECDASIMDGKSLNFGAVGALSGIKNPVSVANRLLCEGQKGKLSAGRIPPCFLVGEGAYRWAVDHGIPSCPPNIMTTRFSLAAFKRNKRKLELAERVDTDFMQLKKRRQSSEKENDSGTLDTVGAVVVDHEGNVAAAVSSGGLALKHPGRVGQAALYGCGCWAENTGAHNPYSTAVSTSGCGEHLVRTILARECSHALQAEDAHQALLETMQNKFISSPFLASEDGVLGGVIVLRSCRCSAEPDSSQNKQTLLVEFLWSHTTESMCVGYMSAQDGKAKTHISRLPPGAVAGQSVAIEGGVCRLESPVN
Sequence of UniProt Q96F44 (Q96F44 whole entry, looked up): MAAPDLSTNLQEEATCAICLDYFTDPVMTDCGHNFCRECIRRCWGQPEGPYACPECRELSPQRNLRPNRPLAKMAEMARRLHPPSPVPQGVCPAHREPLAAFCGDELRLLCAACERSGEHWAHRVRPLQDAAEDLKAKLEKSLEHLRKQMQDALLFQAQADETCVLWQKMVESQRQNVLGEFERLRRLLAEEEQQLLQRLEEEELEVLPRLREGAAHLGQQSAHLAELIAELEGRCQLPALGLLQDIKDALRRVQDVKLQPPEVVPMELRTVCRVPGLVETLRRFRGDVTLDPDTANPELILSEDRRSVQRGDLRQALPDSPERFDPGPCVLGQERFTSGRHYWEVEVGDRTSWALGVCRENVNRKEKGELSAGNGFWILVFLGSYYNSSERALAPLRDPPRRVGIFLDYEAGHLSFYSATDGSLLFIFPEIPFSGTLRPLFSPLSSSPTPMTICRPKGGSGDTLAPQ
Sequence of UniProt P15884 (P15884 whole entry, looked up): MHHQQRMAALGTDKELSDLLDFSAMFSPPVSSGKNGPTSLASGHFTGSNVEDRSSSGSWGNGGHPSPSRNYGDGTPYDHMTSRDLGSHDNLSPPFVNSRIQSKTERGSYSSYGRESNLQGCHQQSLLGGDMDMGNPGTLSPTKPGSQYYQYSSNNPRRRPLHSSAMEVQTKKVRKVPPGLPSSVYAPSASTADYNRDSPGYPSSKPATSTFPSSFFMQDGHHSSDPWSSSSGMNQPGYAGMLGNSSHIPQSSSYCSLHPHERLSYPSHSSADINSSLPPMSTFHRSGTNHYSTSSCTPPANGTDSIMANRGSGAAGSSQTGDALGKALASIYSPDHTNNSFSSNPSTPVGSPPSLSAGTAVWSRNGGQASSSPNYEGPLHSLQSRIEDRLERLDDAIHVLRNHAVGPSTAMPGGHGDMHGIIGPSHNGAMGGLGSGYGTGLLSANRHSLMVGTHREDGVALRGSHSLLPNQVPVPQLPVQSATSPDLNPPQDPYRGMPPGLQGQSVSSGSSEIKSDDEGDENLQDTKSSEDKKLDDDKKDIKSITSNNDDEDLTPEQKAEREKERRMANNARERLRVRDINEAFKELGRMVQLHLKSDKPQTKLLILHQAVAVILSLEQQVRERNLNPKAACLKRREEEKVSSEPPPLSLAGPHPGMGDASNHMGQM
Sequence of UniProt P36897 (P36897 whole entry, looked up): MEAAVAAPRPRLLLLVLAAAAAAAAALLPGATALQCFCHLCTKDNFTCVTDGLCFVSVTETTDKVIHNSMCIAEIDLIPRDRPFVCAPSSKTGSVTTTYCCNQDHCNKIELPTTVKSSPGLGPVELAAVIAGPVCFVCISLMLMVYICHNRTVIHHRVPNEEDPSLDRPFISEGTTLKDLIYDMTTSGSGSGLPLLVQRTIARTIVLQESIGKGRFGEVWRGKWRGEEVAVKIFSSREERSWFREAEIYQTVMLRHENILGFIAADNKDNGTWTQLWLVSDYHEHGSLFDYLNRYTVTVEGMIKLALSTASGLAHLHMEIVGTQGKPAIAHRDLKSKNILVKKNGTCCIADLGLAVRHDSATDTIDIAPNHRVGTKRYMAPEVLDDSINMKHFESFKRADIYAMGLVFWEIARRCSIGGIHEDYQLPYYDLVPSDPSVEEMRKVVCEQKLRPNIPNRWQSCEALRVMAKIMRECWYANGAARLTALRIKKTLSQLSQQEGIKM
Sequence of UniProt O43399 (O43399 whole entry, looked up): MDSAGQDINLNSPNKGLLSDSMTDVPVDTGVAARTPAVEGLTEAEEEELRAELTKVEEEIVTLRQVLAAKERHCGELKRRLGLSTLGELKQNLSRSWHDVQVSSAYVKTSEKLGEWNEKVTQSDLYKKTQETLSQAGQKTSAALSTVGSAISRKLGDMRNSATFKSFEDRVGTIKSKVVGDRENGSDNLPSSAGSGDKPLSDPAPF

Target | log2 fold change (erlotinib) | log2 fold change [1] | log2 fold change [2] | log2 fold change [3] | log2 fold change [4] | log2 fold change [5] | log2 fold change [6] | log2 fold change [7] | log2 fold change [8] | log2 fold change (IRAK-1-4 Inhibitor I) | log2 fold change (ibrutinib) | log2 fold change (ralimetinib) | log2 fold change [9] | log2 fold change [10] | log2 fold change [11] | log2 fold change [12] | log2 fold change [13] | log2 fold change [14] | log2 fold change [15] | log2 fold change [16]
TK1 (UniProt K7ERV3) | 0.01 | -0.061 | 0.078 | -0.047 | -0.114 | 0.048 | 0.036 | 0.017 | 0.222 | 0.04 | 0.175 | -0.018 | -0.061 | -0.114 | -0.013 | -0.023 | 0.032 | -0.028 |  | 
TNIK (UniProt C9J338) | 0.067 | -0.048 | 0.067 | -0.071 | -0.064 |  | -0.112 | -0.101 | 0.064 |  | 0.041 |  |  | 0.025 |  | -0.042 | 0.16 |  | -0.076 | -0.114
UBAP2L isoform 5 (UniProt Q14157) | -0.021 | -0.019 | 0.035 | 0.008 | 0.027 | -0.184 | 0.065 | 0.009 | -0.023 | 0.065 | 0.024 | -0.026 | -0.055 | 0.019 | 0.009 | 0.024 | -0.529 (active) | -0.009 | 0.028 | 0.003
TMEM161B (UniProt Q8NDZ6) | 0.051 | -0.08 | -0.017 | 0.174 | 0.007 | -0.068 | -0.133 | 0.052 | -0.01 | 0.09 | -0.026 | 0 | -0.224 | -0.113 | -0.005 |  | 0.027 | 0.108 | 0.197 | -0.012
TRIM11 (UniProt Q96F44) | 0.005 | -0.012 | -0.008 | -0.002 | 0.012 | -0.018 | -0.032 | -0.046 | 0.002 | 0.043 | 0.008 | -0.009 | -0.049 | -0.011 | -0.067 | -0.04 | 0.005 | -0.014 | 0.05 | 0.036
UBE3C (UniProt Q15386) | 0.035 | -0.061 | -0.067 | 0.011 | -0.036 | -0.01 | -0.022 | 0.027 | 0.049 | 0 | -0.011 | 0.012 | -0.028 | -0.011 | 0.005 | 0.04 | -0.021 | 0.021 | 0.024 | 0.01
TUBA4A (UniProt C9JQ00) |  |  |  |  | -0.18 |  |  |  |  |  | 0.125 |  |  |  |  |  |  |  |  | 
UBR4 isoform 4 (UniProt Q5T4S7) | 0.121 | -0.209 | -0.073 | -0.071 |  | 0.136 | 0.016 | 0.119 | -0.094 | 0.097 |  | -0.092 | -0.201 | 0.111 |  | 0.331 |  | -0.02 | 0.131 | 0.034
TPM3 isoform 3 (UniProt P06753) | -0.074 | -0.007 | -0.076 | -0.006 |  | -0.033 | 0.08 | 0.084 | -0.068 | -0.016 |  | 0.145 | 0.093 | -0.125 |  | 0.005 | -0.157 | 0.012 | 0.066 | -0.032
TASP1 (UniProt Q9H6P5) | -0.013 |  | -0.017 |  | -0.102 | -0.022 |  | -0.062 | 0.092 | 0.055 | 0.005 | -0.073 | -0.062 | 0.028 | 0.089 | -0.114 | 0.009 | -0.012 | 0.04 | 0.067
UBAP2, A0A0D9SFI5 |  |  |  |  |  |  |  |  |  |  |  |  |  |  |  |  | 0.035 |  |  | 
TGFBR1 isoform 2 (UniProt P36897) | 0.042 |  | -0.069 |  |  |  |  | 0.14 | -0.102 |  |  |  |  | -0.032 |  | -0.043 |  |  |  | 
TSPAN3 (UniProt O60637) | 0.002 | 0.012 | 0.058 | -0.073 |  | 0 | -0.135 | 0.006 | 0.032 | 0.091 |  | -0.069 | -0.025 | 0.05 | -0.173 | -0.099 |  | 0.135 | 0.008 | -0.04
TLE3 isoform 5 (UniProt Q04726) | 0.036 |  | -0.068 |  | 0.237 | 0.06 |  | -0.068 | 0.01 | -0.021 | 0.045 | -0.027 | -0.077 | -0.061 | 0.138 | -0.053 | 0.093 | 0.018 | -0.022 | -0.035
TCF4 (UniProt P15884) |  |  |  |  |  | 0.005 |  | 0.234 | -0.165 | -0.152 |  | -0.069 | 0.005 |  | 0.007 | -0.019 | -0.056 | 0.003 | -0.285 | -0.035
TUBGCP5 (UniProt Q96RT8) |  | 0.001 |  | -0.026 | 0.024 | 0.013 | 0.01 | -0.003 | -0.043 | -0.034 | 0.036 | 0.038 | 0.026 |  | 0.009 | 0.001 | -0.007 | -0.049 | 0.363 | -0.118
U2AF1L5 (UniProt P0DN76) | -0.029 |  | 0.044 |  |  | -0.066 |  | 0.109 | -0.107 | 0.132 |  | -0.019 | 0.001 | 0.069 | -0.008 | -0.003 |  | 0.143 | -0.047 | 0.011
TENM4 (UniProt Q6N022) |  |  |  |  | -0.334 |  |  |  |  |  | -0.043 |  |  |  |  |  | 0.162 |  | 0.035 | -0.109
TPD52L2 isoform 3 (UniProt O43399) | 0.008 |  | -0.036 |  | -0.028 | -0.049 |  |  |  | 0.029 | 0.288 | 0.167 | -0.038 | 0.017 | -0.007 |  |  | 0.107 |  | 
